From PubChem BioAssay (NCI)
The panel holds about 83,000 compounds, 20% with a hit somewhere; the sample as a whole holds those more often.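 48-hour exposure, single concentration, 96-well plates; percent growth endpoint where 0 means no net growth. Active: below 10.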 The source made the active and inactive calls.

Assays:
Test in all cases: NCI-60 one-dose screen, 48 h (100 = growth as untreated, 0 = no growth, -100 = all killed)
Conditions in all cases: 10 µM unless noted
[1] = test system: HCT-15 colon
[2] = test system: HT29 colon
[3] = test system: SNB-75 CNS
[4] = test system: SNB-19 CNS
[5] = test system: U251 CNS
[6] = test system: PC-3 prostate
[7] = test system: SK-MEL-5 melanoma
[8] = test system: UACC-62 melanoma
[9] = test system: LOX IMVI melanoma
[10] = test system: SK-MEL-28 melanoma
[11] = test system: SK-MEL-2 melanoma
[12] = test system: EKVX NSCLC
[13] = test system: SN12C renal
[14] = test system: UO-31 renal
[15] = test system: TK-10 renal
[16] = test system: ACHN renal
[17] = test system: CAKI-1 renal
[18] = test system: A498 renal
[19] = test system: CCRF-CEM leukemia
[20] = test system: MOLT-4 leukemia

Measured: growth

Cc1ccc(C(=O)CC(=O)C(F)(F)C(F)(F)C(F)(F)F)s1
inactive: [1] 105% | [2] 110% | [3] 96% | [4] 104% | [5] 108% | [6] 92.8% | [7] 106% | [8] 96.6% | [9] 104% | [10] 110% | [11] 113% | [12] 94.6% | [13] 96.4% | [14] 74.9% | [15] 118% | [16] 110% | [17] 99.2% | [18] 112% | [19] 103% | [20] 109%

C=CCCCCOc1cccc(/C=C2\N=C3SCCCN3C2=O)c1
inactive: [1] 90% | [2] 90.1% | [3] 91.1% | [4] 99.9% | [5] 92.7% | [6] 95.3% | [7] 99% | [8] 87.6% | [9] 88.7% | [10] 108% | [11] 91.3% | [12] 95.9% | [13] 89.8% | [14] 76.6% | [15] 99.4% | [16] 99.2% | [17] 92.6% | [18] 82.9% | [19] 121% | [20] 96.9%

CC(C)CCSc1nc(-c2ccc(F)cc2)c(C#N)c(N2CCN(C)CC2)n1
inactive: [1] 83.6% | [2] 82.2% | [3] 73% | [4] 91.7% | [5] 77.6% | [6] 65% | [7] 90.4% | [8] 87.2% | [9] 77.6% | [10] 96.5% | [11] 77.4% | [12] 87.8% | [13] 88.8% | [14] 51.3% | [15] 88.2% | [16] 76.5% | [17] 60.8% | [18] 69.7% | [19] 78.9% | [20] 72.5%

CCN(CC)CCCC(C)Nc1c(-c2ccccc2)cnc2cc(Cl)ccc12 (stereo not given)
inactive: [1] 29.5% | [3] 132% | [4] 101% | [5] 58.1% | [6] 64.5% | [7] 55.3% | [8] 97.2% | [9] 19.2% | [10] 15.3% | [11] 35.1% | [12] 83.4% | [13] 74.1% | [14] 50.3% | [15] 59.8% | [16] 93% | [17] 85.8% | [18] 60% | [19] 62.1% | [20] 48.5%
active: [2] -33.5%

CCn1c(Cc2ccccc2Nc2c(Cl)cccc2Cl)nnc1SCC(=O)Nc1ccccc1C(F)(F)F
inactive: [1] 84.6% | [2] 81.8% | [3] 92.9% | [4] 86.5% | [5] 93.3% | [6] 67.4% | [7] 92% | [8] 63.1% | [9] 93.9% | [10] 107% | [11] 79.9% | [12] 82.8% | [13] 77.1% | [14] 74.8% | [15] 88% | [16] 106% | [17] 87.1% | [18] 64.5% | [19] 108% | [20] 70.2%

Cc1cc([N+](=O)[O-])c(C)cc1N
inactive: [1] 105% | [2] 92.1% | [3] 86.7% | [4] 108% | [5] 103% | [6] 88.6% | [7] 98.4% | [8] 95.5% | [9] 100% | [10] 103% | [11] 107% | [12] 101% | [13] 106% | [14] 77.6% | [15] 102% | [16] 103% | [17] 92.8% | [18] 87.2% | [19] 106% | [20] 101%

CCCCc1nc(Cl)c(C2CC(c3ccc(S(N)(=O)=O)cc3)=NN2c2cc(Cl)cc(Cl)c2)[nH]1 (stereo not given)
active: [9] -6.25%
inactive: [1] 45.7% | [2] 23.3% | [3] 62.2% | [4] 36.4% | [5] 23.5% | [6] 36.4% | [7] 57.9% | [8] 38.8% | [10] 55.2% | [11] 47.2% | [12] 51.3% | [13] 48.6% | [14] 58.3% | [15] 84.6% | [16] 59.7% | [17] 40.5% | [18] 81.7% | [19] 26.2% | [20] 12.3%

CCN(CC)c1cc(C)c(Cc2c(OC)ccc3ccccc23)cc1C
inactive: [1] 97.8% | [2] 73.7% | [3] 91.1% | [4] 93.2% | [5] 94.9% | [6] 83.9% | [7] 99.4% | [8] 79.8% | [9] 94.9% | [10] 100% | [11] 94.4% | [12] 93.4% | [13] 91.2% | [14] 73.1% | [15] 95.6% | [16] 99.4% | [17] 93.1% | [18] 96.6% | [19] 102% | [20] 79.7%

Cc1ccc(NC(=O)c2sc3nc4c(cc3c2N)C(=O)CCC4)cc1Cl
inactive: [1] 97.3% | [2] 97.5% | [3] 110% | [4] 114% | [5] 97.9% | [6] 104% | [7] 102% | [8] 108% | [9] 99.2% | [10] 108% | [11] 112% | [12] 86.2% | [13] 119% | [14] 111% | [15] 96.5% | [16] 109% | [17] 85.9% | [18] 97.9% | [19] 104% | [20] 108%

CCCNCCC(C)=O
inactive: [1] 111% | [2] 98.1% | [3] 107% | [4] 97.1% | [5] 68.8% | [6] 97.1% | [7] 115% | [8] 98% | [9] 94.5% | [10] 108% | [11] 118% | [12] 89.6% | [13] 102% | [14] 92.4% | [15] 101% | [16] 106% | [17] 106% | [18] 94.2% | [19] 107% | [20] 112%

O=C(NCCN1CCCCC1)n1cc(-c2ccncc2)c(-c2ccc(Cl)c(O)c2)n1
inactive: [1] 86.6% | [2] 95.5% | [3] 78.9% | [4] 101% | [5] 98.5% | [6] 84.6% | [7] 73.2% | [8] 37.9% | [9] 64.7% | [10] 37.5% | [11] 60.8% | [12] 114% | [13] 81.6% | [14] 55.4% | [15] 79.4% | [16] 57.4% | [17] 109% | [18] 114% | [19] 87% | [20] 88.2%

CCOC(=O)C1OC2(CCCC2)OC1C(=O)OCC (stereo not given)
inactive: [1] 106% | [2] 99.2% | [3] 104% | [4] 99.3% | [5] 109% | [6] 97.6% | [7] 101% | [8] 96.7% | [9] 102% | [10] 122% | [11] 94.9% | [12] 108% | [13] 101% | [14] 83% | [15] 102% | [16] 109% | [17] 102% | [18] 107% | [19] 86.3% | [20] 92.2%

O=C1Nc2ccc(Cl)cc2/C1=C\c1c(-c2ccc(F)cc2)nc2ccccn12
inactive: [1] 21.4% | [4] 41.6% | [5] 23.2% | [6] 18.8% | [11] 66.2% | [12] 33.8% | [15] 82.8% | [16] 31.4% | [17] 40.2%
active: [2] 0.999% | [3] -49.4% | [7] -28.4% | [8] 7.95% | [9] -30.1% | [10] 6.38% | [13] 6.4% | [14] 6.63% | [18] -18% | [19] 5.38% | [20] -4.17%

N=C(N)c1ccc(NCCNc2ccc(C(=N)N)cc2)cc1
active: [19] -71.7% | [20] -52.9%
inactive: [1] 90.6% | [2] 103% | [3] 101% | [4] 116% | [5] 89.8% | [6] 123% | [7] 82% | [8] 81.8% | [9] 86.8% | [10] 114% | [11] 97.3% | [12] 102% | [13] 46% | [14] 87.2% | [15] 111% | [16] 85.5% | [17] 74.3% | [18] 90.2%

CN1C(=O)N(C)C2C1NN=c1s/c(=C\c3ccsc3)c(=O)n12 (stereo not given)
inactive: [1] 24.7% | [4] 39.6% | [5] 30.6% | [6] 38.5% | [7] 41.6% | [8] 28.3% | [9] 37.7% | [10] 67.8% | [11] 56.4% | [12] 65.8% | [13] 58.8% | [14] 56% | [15] 76.8% | [16] 47% | [17] 35.7% | [19] 28.8% | [20] 49.7%
active: [2] 9.4% | [3] -7.65% | [18] 7.47%
